Laboratory results published in PubChem BioAssay AID1159580 (chemical genetic matrix, 2015).
Among all 5,500 compounds or so, about 2,000 (36%) were called active. Not shown: some 18% with an inconclusive outcome. No stated cut-off is given here; in the data, active means normalized growth mostly below about 0.91 (no sharp cut-off); inconclusive means no clear call, values can overlap the other calls; inactive means mostly above about 0.92. The list shows a part of the results.

Assay: chemical genetic growth profiling, strain panel (AID 1159580);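 further: tested at 20 µM; growth read once vehicle control cultures reached saturation at 30 °C; 1 = growth at the plate median or of vehicle wells; lower values mean less growth of the strain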
Settings: growth OD

Measured: normalized growth

COc1cc2c(cc1OC)[C@@H]1C(=O)c3ccc4c(c3O[C@@H]1CO2)C=CC(C)(C)O4
inactive: S. cerevisiae deletion strains, locus YKL009W, strain mrt4, active compounds read low 0.999 | S. cerevisiae deletion strains, locus YKL068W, active compounds read low 0.982 | S. cerevisiae deletion strains, locus YKL085W, strain MDH1 (second series), active compounds read low 0.967 | S. cerevisiae deletion strains, locus YKL085W, strain MDH1, active compounds read low 0.967 | S. cerevisiae deletion strains, locus YKL160W, strain elf1, active compounds read low 0.973 | S. cerevisiae deletion strains, locus YKL190W, strain CNB1, active compounds read low 0.986 | S. cerevisiae deletion strains, locus YKR001C, strain vps1, active compounds read low 0.934 | S. cerevisiae deletion strains, locus YKR026C, strain gcn3, active compounds read low 1.01 | S. cerevisiae deletion strains, locus YKR091W, strain srl3, active compounds read low 1 | S. cerevisiae deletion strains, locus YLL001W, strain dnm1, active compounds read low 0.992 | S. cerevisiae deletion strains, locus YLL026W, active compounds read low 1.01 | S. cerevisiae deletion strains, locus YLL041C, strain sdh2, active compounds read low 1.01 | S. cerevisiae deletion strains, locus YLR027C, strain aat2, active compounds read low 0.982 | S. cerevisiae deletion strains, locus YLR039C, strain RIC1, active compounds read low 0.891 | S. cerevisiae deletion strains, locus YLR058C, strain SHM2, active compounds read low 0.983 | S. cerevisiae deletion strains, locus YLR102C, strain apc9, active compounds read low 0.982 | S. cerevisiae deletion strains, locus YLR113W, strain HOG1, active compounds read low 0.898 | S. cerevisiae deletion strains, locus YLR221C, strain rsa3, active compounds read low 0.983 | S. cerevisiae deletion strains, locus YLR258W, strain gsy2, active compounds read low 0.994 | S. cerevisiae deletion strains, locus YLR262C, strain YPT6 (second series), active compounds read low 0.868 | S. cerevisiae deletion strains, locus YLR262C, strain YPT6, active compounds read low 0.916 | S. cerevisiae deletion strains, locus YLR268W, strain sec22, active compounds read low 0.97 | S. cerevisiae deletion strains, locus YLR320W, strain mms22, active compounds read low 0.89 | S. cerevisiae deletion strains, locus YLR330W, strain CHS5, active compounds read low 0.986 | S. cerevisiae deletion strains, locus YLR342W, strain FKS1 (second series), active compounds read low 0.943 | S. cerevisiae deletion strains, locus YLR342W, strain FKS1, active compounds read low 0.946 | S. cerevisiae deletion strains, locus YLR357W, strain rsc2, active compounds read low 0.992 | S. cerevisiae deletion strains, locus YLR370C, strain arc18, active compounds read low 1.01 | S. cerevisiae deletion strains, locus YLR371W, strain rom2, active compounds read low 0.961 | S. cerevisiae deletion strains, locus YLR384C, strain iki3, active compounds read low 1.03 | S. cerevisiae deletion strains, locus YLR418C, strain cdc73, active compounds read low 0.962 | S. cerevisiae deletion strains, locus YML016C, strain PPZ1, active compounds read low 0.981 | S. cerevisiae deletion strains, locus YML032C, strain rad52, active compounds read low 0.964 | S. cerevisiae deletion strains, locus YML120C, strain ndi1, active compounds read low 0.979 | S. cerevisiae deletion strains, locus YML124C, strain tub3, active compounds read low 0.982 | S. cerevisiae deletion strains, locus YMR058W, strain fet3, active compounds read low 0.978 | S. cerevisiae deletion strains, locus YMR078C, strain ctf18, active compounds read low 0.952 | S. cerevisiae deletion strains, locus YMR125W, strain sto1, active compounds read low 1.02 | S. cerevisiae deletion strains, locus YMR129W, active compounds read low 0.995 | S. cerevisiae deletion strains, locus YMR205C, strain PFK2, active compounds read low 0.92 | S. cerevisiae deletion strains, locus YMR223W, strain ubp8, active compounds read low 0.954 | S. cerevisiae deletion strains, locus YMR231W, strain pep5, active compounds read low 1.02 | S. cerevisiae deletion strains, locus YMR263W, strain SAP30, active compounds read low 1 | S. cerevisiae deletion strains, locus YMR307W, strain GAS1, active compounds read low 0.86 | S. cerevisiae deletion strains, locus YNL067W, strain RPL9B, active compounds read low 1.01 | S. cerevisiae deletion strains, locus YNL071W, strain lat1, active compounds read low 0.942 | S. cerevisiae deletion strains, locus YNL128W, strain TEP1, active compounds read low 0.995 | S. cerevisiae deletion strains, locus YNL153C, strain GIM3, active compounds read low 1.02 | S. cerevisiae deletion strains, locus YNL183C, strain NPR1, active compounds read low 0.896 | S. cerevisiae deletion strains, locus YNL209W, strain ssb2, active compounds read low 1.03 | S. cerevisiae deletion strains, locus YNL233W, strain BNI4, active compounds read low 1 | S. cerevisiae deletion strains, locus YNL248C, strain rpa49, active compounds read low 1.02 | S. cerevisiae deletion strains, locus YNL250W, strain rad50, active compounds read low 0.972 | S. cerevisiae deletion strains, locus YNL271C, strain bni1, active compounds read low 0.963 | S. cerevisiae deletion strains, locus YNL298W, strain CLA4, active compounds read low 0.984 | S. cerevisiae deletion strains, locus YNL307C, strain MCK1, active compounds read low 0.929 | S. cerevisiae deletion strains, locus YNL322C, strain KRE1 (second series), active compounds read low 1.02 | S. cerevisiae deletion strains, locus YNL322C, strain KRE1, active compounds read low 0.987 | S. cerevisiae deletion strains, locus YNR049C, strain mso1, active compounds read low 1.01 | S. cerevisiae deletion strains, locus YNR052C, strain pop2, active compounds read low 0.951 | S. cerevisiae deletion strains, locus YOL006C, strain TOP1, active compounds read low 0.908 | S. cerevisiae deletion strains, locus YOL012C, strain htz1 1.09 | S. cerevisiae deletion strains, locus YOL147C, strain pex11, active compounds read low 0.969 | S. cerevisiae deletion strains, locus YOR001W, strain rrp6, active compounds read low 0.997 | S. cerevisiae deletion strains, locus YOR061W, strain CKA2, active compounds read low 0.987 | S. cerevisiae deletion strains, locus YOR069W, strain VPS5, active compounds read low 0.985 | S. cerevisiae deletion strains, locus YOR070C, strain gyp1, active compounds read low 1.01 | S. cerevisiae deletion strains, locus YOR080W, strain dia2, active compounds read low 1.02 | S. cerevisiae deletion strains, locus YOR083W, strain WHI5, active compounds read low 0.943 | S. cerevisiae deletion strains, locus YOR106W, strain vam3, active compounds read low 0.98 | S. cerevisiae deletion strains, locus YOR136W, strain idh2, active compounds read low 0.983 | S. cerevisiae deletion strains, locus YOR144C, strain elg1, active compounds read low 0.979 | S. cerevisiae deletion strains, locus YOR184W, strain ser1, active compounds read low 0.899 | S. cerevisiae deletion strains, locus YOR231W, strain MKK1, active compounds read low 0.953 | S. cerevisiae deletion strains, locus YOR265W, strain rbl2, active compounds read low 1.01 | S. cerevisiae deletion strains, locus YOR270C, strain vph1, active compounds read low 0.922 | S. cerevisiae deletion strains, locus YOR290C, strain snf2, active compounds read low 1.01 | S. cerevisiae deletion strains, locus YOR316C, strain cot1, active compounds read low 0.966 | S. cerevisiae deletion strains, locus YPL051W, strain arl3, active compounds read low 0.973 | S. cerevisiae deletion strains, locus YPL055C, strain LGE1, active compounds read low 0.995 | S. cerevisiae deletion strains, locus YPL078C, strain atp4, active compounds read low 1.01 | S. cerevisiae deletion strains, locus YPL106C, strain sse1, active compounds read low 1.06 | S. cerevisiae deletion strains, locus YPL240C, strain hsp82, active compounds read low 1.04 | S. cerevisiae deletion strains, locus YPL241C, strain CIN2, active compounds read low 0.986 | S. cerevisiae deletion strains, locus YPL256C, strain CLN2, active compounds read low 0.928 | S. cerevisiae deletion strains, locus YPR119W, strain clb2, active compounds read low 0.983 | S. cerevisiae deletion strains, locus YPR141C, strain kar3, active compounds read low 0.95 | S. cerevisiae deletion strains, locus YPR163C, strain tif3, active compounds read low 0.975 | S. cerevisiae deletion strains, locus YPR167C, strain met16, active compounds read low 0.967 | S. cerevisiae deletion strains, strain wtn01, active compounds read low 0.971 | S. cerevisiae strains, strain wild type, active compounds read low 0.984
